According to the supplement of paper PMC6555819:

Experiments:
Assay in all cases: PBM binding z-score (relative to random genomic background probes); higher = stronger binding; sequences stand for … in GC…GCGATTGACAGCGTAGAATGAAGG
[1] = test system: PPARg:RXRa DBDmut IVT, anti-RXR (DBD mutation: RXRa K156A/R161A, NR concentration 270 nM, RXRa partner concentration 90 nM)
Outline: (§1)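 Custom Agilent 4×180K protein-binding microarrays carried double-stranded probes. Their 34-nt variable regions held direct-repeat seeds, single-nucleotide variants, half-site ablations and random human genomic background sequences. Arrays were incubated 1 h with ligand-free nuclear receptor dimers in PBS pH 7.4, 2% milk, 0.02% Triton X-100, 1 mM DTT, 0.2 mg/mL BSA and 0.4 mg/ml salmon testes DNA. Antibodies against each partner (one per run) detected binding, and scanned fluorescence was regression-normalized. Binding z-scores use random background probes as reference.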

[2] = test system: PPARg:RXRa IVT, anti-PPARg (NR concentration 270 nM, RXRa partner concentration 90 nM)
Outline: as §1

[3] = test system: PPARg DBDmut:RXRa IVT, anti-PPARg (DBD mutation: PPARg1 K132A/R137A, NR concentration 270 nM, RXRa partner concentration 90 nM)
Outline: as §1

[4] = test system: PPARg DBDmut IVT, anti-PPARg (DBD mutation: PPARg1 K132A/R137A, NR concentration 270 nM)
Outline: as §1

[5] = test system: PPARg homodimer (NR concentration 180 nM)
Outline: as §1

[6] = test system: PXR:RXRa (NR concentration 270 nM, RXRa partner concentration 90 nM)
Outline: as §1

[7] = test system: PXR homodimer (NR concentration 270 nM)
Outline: as §1

[8] = test system: RARa:RXR (NR concentration 270 nM, RXRa partner concentration 90 nM)
Outline: as §1

[9] = test system: RARa homodimer (NR concentration 270 nM)
Outline: as §1

[10] = test system: RARb:RXRa (NR concentration 270 nM, RXRa partner concentration 90 nM)
Outline: as §1

[11] = test system: RARb homodimer (NR concentration 270 nM)
Outline: as §1

[12] = test system: RARg:RXRa (NR concentration 270 nM, RXRa partner concentration 90 nM)
Outline: as §1

[13] = test system: RARg homodimer (NR concentration 270 nM)
Outline: as §1

[14] = test system: RXRa DBDmut IVT, anti-RXR (DBD mutation: RXRa K156A/R161A, NR concentration 90 nM)
Outline: as §1

[15] = test system: RXRa homodimer (NR concentration 180 nM)
Outline: as §1

[16] = test system: THRa:RXRa (NR concentration 90 nM, RXRa partner concentration 90 nM)
Outline: as §1

[17] = test system: THRa homodimer (NR concentration 90 nM)
Outline: as §1

[18] = test system: VDR homodimer (NR concentration 270 nM)
Outline: as §1

| Sequence | PBM binding z-score [1] | PBM binding z-score [2] | PBM binding z-score [3] | PBM binding z-score [4] | PBM binding z-score [5] | PBM binding z-score [6] | PBM binding z-score [7] | PBM binding z-score [8] | PBM binding z-score [9] | PBM binding z-score [10] | PBM binding z-score [11] | PBM binding z-score [12] | PBM binding z-score [13] | PBM binding z-score [14] | PBM binding z-score [15] | PBM binding z-score [16] | PBM binding z-score [17] | PBM binding z-score [18] |
| --- | --- | --- | --- | --- | --- | --- | --- | --- | --- | --- | --- | --- | --- | --- | --- | --- | --- | --- |
| ATCTCTAGGTAAATGTTCAGTGAATCCCGAGGAT | 2.02 | 1.64 | 1.6 | 0.892 | 0.258 | -0.0966 | 0.236 | 0.0149 | 0.709 | 0.211 | -0.29 | 0.459 | 0.485 | -0.155 | 0.162 | 0.097 | 0.171 | -0.0904 |
| CCTACTGGGCCATTCAGAGGTCATTGTTCATATG | 4.55 | 4.17 | 0.178 | -0.495 | 2.5 | 4.71 | 2.33 | 4.2 | 0.216 | 2.97 | 4.14 | 4.19 | 2.88 | 1.2 | 3.37 | 3.23 | 1.38 | 3.59 |
| CGAACTAGGTCAGAGCAGGACAGTGAAGGATGAT | 7.51 | 7.58 | 2.72 | 2.03 | 0.79 | 1.15 | -0.0767 | 1.54 | -0.158 | 2.94 | 1.84 | 2.48 | 3.25 | 0.613 | 1.11 | 4.2 | 0.0649 | -0.21 |
| TTACCAAAGTGAAAGGTCGTTGATGCACGCCTTG | -0.147 | 1.43 | 0.177 | 0.436 | 1.39 | 2.3 | 0.329 | 2.39 | -0.107 | 1.86 | 1.87 | 1.64 | 1.01 | 0.293 | 2.65 | 1.34 | -0.34 | 1.41 |
| CAAACTAGGTCAAGGTCAAAGTAGGTTTGTGCCA | 8.75 | 8.96 | 4.01 | 3.69 | 5.67 | 5.46 | 2.97 | 5.43 | 2.61 | 5.31 | 5.18 | 6.25 | 6.86 | 3.11 | 6.11 | 4.6 | 3.96 | 4.8 |
| ACTCGGAGGATAAAGGTCAGAGCTACGCCAGTGA | 0.595 | 3.02 | -0.0489 | 0.296 | 4.61 | 3.25 | 0.221 | 4.24 | 2.08 | 4.01 | 3.89 | 4.72 | 4.44 | 0.655 | 4.43 | 2.69 | 0.203 | 0.801 |
| TTACCAAGGTGAAGGTCGTGGATCCCTCTGTAGA | 2.23 | 3.55 | -0.363 | 0.188 | 0.731 | 1.53 | -0.1 | 2.38 | -0.307 | 2.4 | 2.22 | 1.86 | 1.49 | 0.01 | 2.63 | 2.79 | 1.11 | 0.222 |
| CCTACTGGGCCATTGAGAGGTCATTGATCATATG | 4.21 | 3.95 | -0.492 | 0.0836 | 2.14 | 4.37 | 2.03 | 4.26 | 0.245 | 2.82 | 3.78 | 4 | 2.63 | 0.642 | 3.13 | 3.06 | 1.26 | 3.78 |
| ATATGTAGGTGAAGGGTCATTCAGGTTGGTTCGC | 8.51 | 8.85 | 6.44 | 4.69 | 6.22 | 5.27 | 2.24 | 5.79 | 1.46 | 3.3 | 3.76 | 4.77 | 3.15 | 2.06 | 5.6 | 3.55 | 1.35 | 4.34 |
| CAAACTAGGTCAAGGGGTCAAAGTCCGCTTCCCG | 8.13 | 8.72 | 0.711 | 1.52 | 6.55 | 6.31 | 1.78 | 7.88 | 1.67 | 5.46 | 5.65 | 8 | 7.19 | 2.98 | 8.47 | 4.64 | 2.49 | 4.55 |
| CCTACTGGGCCACTCAGAGGTCATTGATCATATG | 5.13 | 5.18 | -0.186 | -0.561 | 1.94 | 5.1 | 1.83 | 4.46 | 0.374 | 3.28 | 4.26 | 4.46 | 3.39 | 0.734 | 4.43 | 3.41 | 1.71 | 2.75 |
| CCTAGTTGGTCAAGGTCCCACACGCTATAGGTAC | 1.11 | 1.17 | -0.0918 | 0.474 | 1.59 | 0.0607 | 0.41 | 0.436 | 0.884 | 1.29 | 1.27 | 0.7 | 1.19 | 0.446 | 0.433 | 0.687 | 0.94 | 0.734 |
| TCTAGTTGGTCACGGAGGTCACACGCGACGGGTA | 2.46 | 4.38 | 1.06 | 1.9 | 3.12 | 4.55 | 1.5 | 4.54 | 1.78 | 3.87 | 4.41 | 4.66 | 4.95 | 1.4 | 4.97 | 3.67 | 2.4 | 3.43 |
| CAAACTAGGTCACGAGGTCAAAGTCCGCTTCCCG | 8.56 | 9.04 | 2.5 | 3.48 | 3.45 | 6.15 | 3.42 | 6.91 | 1.34 | 5.48 | 5.59 | 7.56 | 6.9 | 3.1 | 7.59 | 4.76 | 4.67 | 4.9 |
| TCTCGGAGGACACGAAGGTCAAAGCTTTCCAGAG | 1.76 | 1.71 | -0.973 | -1.26 | 1.25 | 3.68 | 2.71 | 3.62 | 0.304 | 3.66 | 4.15 | 4.3 | 4.3 | 1.15 | 3.26 | 3.4 | 1.44 | 2.67 |
